Test results reported in ChEMBL document CHEMBL4513216, “Probing the Open Global Health Chemical Diversity Library for Multistage-Active Starting Points for Next-Generation Antimalarials” (ACS Infect Dis, 2020).
About 8,600 (12%) of roughly 69,000 compounds showed an effect of 50% or more. This excerpt belongs to a sample that is enriched for strong results.

Tested on: Plasmodium berghei
Experiment: Screen against P. berghei liver stage (PbLuc), transformed with Luciferase, at 10uM
Format: functional, HepG2
Settings: tested at 10 uM

| Compound | INHIBITION [%] |
| --- | --- |
| CCOc1c(F)cccc1C(=O)N(CC)C(C)c1cccnc1 (configuration not stated) | 43.1 |
| O=C(NCc1nc(C2CC2)no1)N1CCOC(c2cccc(F)c2)C1 (configuration not stated) | 53.6 |
| COc1ccccc1CN1C[C@@H]2COC[C@]2(COCc2ccncc2)C1 | 60.2 |
| O=C(c1cscn1)N1C[C@H]2CCC[C@@]2(COCc2ccccn2)C1 | 64.7 |
| CCCS(=O)(=O)N1C[C@@H]2C[C@H](C(=O)Nc3cccnc3)[C@H](C1)O2 | 34.6 |
| COC[C@H]1CCC[C@]12CN(S(=O)(=O)c1cccs1)CCO2 | -0.554 |
| NC(=O)c1cc(C2CCCN(C(=O)CCc3ccccn3)C2)n[nH]1 (configuration not stated) | -19.9 |
| O=C(Cc1cc(-c2ccc3c(c2)OCCO3)on1)NCc1ccccn1 | 70 |
| O=C(c1cnccn1)N1CCc2onc(CN3CCOCC3)c2C1 | 45.5 |
| Cc1ccnc(OC[C@]23COC[C@H]2CN(C(=O)c2ncccn2)C3)n1 | 18.4 |
| O=C(CN1CCc2sccc2C1)Nc1ccnc2ccnn12 | 82.2 |
| CC(C)Cc1nc(OCC#N)c(C#N)c2c1CCC2 | 44.9 |
| CC(NCCN1CCC(N(C)C)CC1)c1ccc(F)cc1N(C)C (configuration not stated) | 40.6 |
| CC(=O)N1CCSCC1c1ccc(C)o1 (configuration not stated) | -13.8 |
| c1cnc(NCC2Cn3nnc(-c4ccoc4)c3CO2)nc1 (configuration not stated) | 25.2 |
| CN1CCC(c2nc3ccc(-c4cccc(F)c4)cn3n2)CC1 | 33.5 |
| CC(C(=O)Nc1ncccn1)N1CCC(n2ccnc2)CC1 (configuration not stated) | 54.4 |
| COc1nccnc1N1CCCC2(C1)C(=O)N(C)c1ccccc12 (configuration not stated) | -60.7 |
| CCc1ccc(C(COC)NC(=O)c2ccc(NC(C)=O)cc2)o1 (configuration not stated) | 18.4 |
| CCC(=O)N1CCCCC1c1nc(N(C)C)ncc1-c1cc(C)no1 (configuration not stated) | 22.5 |
| COc1ccc2c(ccn2CC(=O)Nc2n[nH]c(CC(C)C)n2)c1 | 16 |
| O=C(Nc1ccc(CC(=O)N2CCCC2)cc1)NC1CC1 | 36.2 |
| CC(C)(C)c1cnc(CN2CCC(CO)CC2)o1 | 39.7 |
| CSc1nccc(N2CCC(NCc3ccc4c(c3)OCO4)CC2)n1 | 57.4 |
| COc1ccc(S(=O)(=O)NC(=O)COC2CCCC2)cc1 | -0.96 |
| O=S(=O)(c1ccccc1)N1CCC2(CCCN2Cc2ccc(Cl)cc2)C1 (configuration not stated) | 91.7 |

| Compound | INHIBITION [%] |
| --- | --- |
| CNS(=O)(=O)c1cccc(C(C)NCc2ccccc2OC)c1 (configuration not stated) | -9.93 |
| CN(Cc1ccncc1)C1CC2(CCN(c3ncc(F)cn3)CC2)C1 | 55.5 |
| CC(O)CN1CCN(C(=O)c2sccc2C2CC2)CC1 (configuration not stated) | -1.14 |
| CC(NC(=O)N1CCNC(=O)CC1)c1ccc(OC(F)F)cc1 (configuration not stated) | -18.3 |
| CC1CN(c2ncccc2C(=O)Nc2cccc3c2CCCC3)CCN1 (configuration not stated) | -63.6 |
| Cc1cc(C)cc(N2CC(c3nnc(N)s3)CC2=O)c1 (configuration not stated) | -11.4 |
| Cc1cccc(CN2CCN(C(=O)c3cccnc3O)CC2)c1 | 11.2 |
| CCn1cc(-c2cc(C(F)F)n3nc(CC(=O)O)nc3n2)cn1 | 53 |
| CN(Cc1cc(C(C)(C)C)n[nH]1)C(=O)c1c[nH]nc1-c1cccc(F)c1 | 30.4 |
| COCCNC(=O)c1cc(OC)c2ccoc2c1 | 27.7 |
| CC(C)CC(=O)N1CC[C@@H]2CN(Cc3cccnc3)S(=O)(=O)[C@@H]2CC1 | 42.1 |
| O=C(Nc1cccc(CNCc2cccs2)c1)C1CCCC1 | 36.9 |
| CCn1ccc2ccnc(CC3CN(C(=O)c4cnco4)C3)c21 | 1.62 |
| COCCNC(=O)c1ccc2c(=O)n3c(nc2c1)CCCCCC3 | 55.4 |
| Clc1cc(NCc2ncc[nH]2)nc2[nH]ccc12 | -19.8 |
| O=C(Cc1ccc2c(c1)CCC2)N1CCN(c2cnccn2)CC1 | -46.4 |
| Cn1ncc2c1C(COCC1CC1)CN(Cc1ccc(F)cc1)C2 (configuration not stated) | -5.69 |
| COc1ccc(C(=O)C2CCCN(c3cnccn3)C2)c(C)c1 (configuration not stated) | 25.5 |
| Cc1occc1C(=O)NC1CCN(C(=O)Nc2cccnc2)CC1 | 46.3 |
| COc1cccc(OC)c1-c1ccnc2cc(CC(=O)NC(C)C)nn12 | 54.5 |
| CCN(CC)C(=O)[C@@H]1C[C@H](n2cc(-c3cccc(OC)c3)nn2)CN1 | 16.9 |
| O=C(N[C@@H]1CCC[C@@H](N2CCOCC2)[C@@H]1O)c1cc2ccccc2[nH]1 | -3.31 |
| CC(C)CNS(=O)(=O)c1ccc(C(=O)N(C)CCc2cn[nH]c2)cc1 | -12.4 |
| CN(C)C(=O)CS(=O)(=O)Cc1cc(Cl)c2c(c1)OCCO2 | 16.9 |
| O=C(c1cc[nH]n1)N1CCC(c2cc(Nc3ccccn3)n[nH]2)CC1 | -3.31 |
| O=C(O)c1ccccc1-n1cnc(CN2CCc3ccccc3C2)c1 | 12.8 |
